# Data as given in PubChem BioAssay.
# Values without a mark were called inactive. Calls of active or inactive are those of the source. How the calls were made is not given here.
# Tests used:
# [1] = tested on: Botulinum neurotoxin type F light chain protease (Clostridium botulinum); experiment: Clostridium botulinum type F light chain protease inhibitors, microsphere substrate cleavage, validation (AID 588459); settings: multiplex microsphere protease substrate cleavage assay, flow cytometry; at 10 µM; active compounds read high
# [2] = target: Botulinum neurotoxin type A (Clostridium botulinum) (UniProt P0DPI0); experiment: BoNT/A light chain protease inhibitors, biochemical, multiplex microsphere flow cytometry, validation set (AID 588460); settings: at 10 µM, active compounds read high
# [3] = target: Lethal factor (Bacillus anthracis) (UniProt P15917); experiment: Bacillus anthracis lethal factor inhibition, microsphere flow cytometry protease assay, validation at 10 µM (AID 588461); settings: multiplex microsphere protease cleavage assay, active compounds read high
# Chain of Lethal factor (Bacillus anthracis) (P15917 whole entry, looked up): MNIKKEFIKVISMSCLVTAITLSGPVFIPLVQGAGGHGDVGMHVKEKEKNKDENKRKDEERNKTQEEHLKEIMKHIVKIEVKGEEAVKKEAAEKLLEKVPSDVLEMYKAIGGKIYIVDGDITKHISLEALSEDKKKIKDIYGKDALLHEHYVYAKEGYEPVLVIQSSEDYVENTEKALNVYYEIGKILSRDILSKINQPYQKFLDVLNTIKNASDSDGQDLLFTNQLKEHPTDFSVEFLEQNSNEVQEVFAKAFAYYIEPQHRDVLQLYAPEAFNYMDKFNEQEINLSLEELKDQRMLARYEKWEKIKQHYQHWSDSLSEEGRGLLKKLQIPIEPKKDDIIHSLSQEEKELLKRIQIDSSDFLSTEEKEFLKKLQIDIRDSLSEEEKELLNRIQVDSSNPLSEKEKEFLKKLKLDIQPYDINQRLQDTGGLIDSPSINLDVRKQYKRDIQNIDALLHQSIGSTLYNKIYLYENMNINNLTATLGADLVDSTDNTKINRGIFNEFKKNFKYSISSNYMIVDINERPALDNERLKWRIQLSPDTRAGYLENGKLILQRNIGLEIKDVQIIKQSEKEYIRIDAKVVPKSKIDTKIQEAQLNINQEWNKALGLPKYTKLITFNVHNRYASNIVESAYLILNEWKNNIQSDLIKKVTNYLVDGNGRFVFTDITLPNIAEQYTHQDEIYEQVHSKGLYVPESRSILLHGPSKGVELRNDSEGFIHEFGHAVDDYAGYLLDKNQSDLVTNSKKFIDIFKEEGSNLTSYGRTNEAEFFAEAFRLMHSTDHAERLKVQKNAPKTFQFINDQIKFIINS
# Chain of Botulinum neurotoxin type A (Clostridium botulinum) (P0DPI0 whole entry, looked up): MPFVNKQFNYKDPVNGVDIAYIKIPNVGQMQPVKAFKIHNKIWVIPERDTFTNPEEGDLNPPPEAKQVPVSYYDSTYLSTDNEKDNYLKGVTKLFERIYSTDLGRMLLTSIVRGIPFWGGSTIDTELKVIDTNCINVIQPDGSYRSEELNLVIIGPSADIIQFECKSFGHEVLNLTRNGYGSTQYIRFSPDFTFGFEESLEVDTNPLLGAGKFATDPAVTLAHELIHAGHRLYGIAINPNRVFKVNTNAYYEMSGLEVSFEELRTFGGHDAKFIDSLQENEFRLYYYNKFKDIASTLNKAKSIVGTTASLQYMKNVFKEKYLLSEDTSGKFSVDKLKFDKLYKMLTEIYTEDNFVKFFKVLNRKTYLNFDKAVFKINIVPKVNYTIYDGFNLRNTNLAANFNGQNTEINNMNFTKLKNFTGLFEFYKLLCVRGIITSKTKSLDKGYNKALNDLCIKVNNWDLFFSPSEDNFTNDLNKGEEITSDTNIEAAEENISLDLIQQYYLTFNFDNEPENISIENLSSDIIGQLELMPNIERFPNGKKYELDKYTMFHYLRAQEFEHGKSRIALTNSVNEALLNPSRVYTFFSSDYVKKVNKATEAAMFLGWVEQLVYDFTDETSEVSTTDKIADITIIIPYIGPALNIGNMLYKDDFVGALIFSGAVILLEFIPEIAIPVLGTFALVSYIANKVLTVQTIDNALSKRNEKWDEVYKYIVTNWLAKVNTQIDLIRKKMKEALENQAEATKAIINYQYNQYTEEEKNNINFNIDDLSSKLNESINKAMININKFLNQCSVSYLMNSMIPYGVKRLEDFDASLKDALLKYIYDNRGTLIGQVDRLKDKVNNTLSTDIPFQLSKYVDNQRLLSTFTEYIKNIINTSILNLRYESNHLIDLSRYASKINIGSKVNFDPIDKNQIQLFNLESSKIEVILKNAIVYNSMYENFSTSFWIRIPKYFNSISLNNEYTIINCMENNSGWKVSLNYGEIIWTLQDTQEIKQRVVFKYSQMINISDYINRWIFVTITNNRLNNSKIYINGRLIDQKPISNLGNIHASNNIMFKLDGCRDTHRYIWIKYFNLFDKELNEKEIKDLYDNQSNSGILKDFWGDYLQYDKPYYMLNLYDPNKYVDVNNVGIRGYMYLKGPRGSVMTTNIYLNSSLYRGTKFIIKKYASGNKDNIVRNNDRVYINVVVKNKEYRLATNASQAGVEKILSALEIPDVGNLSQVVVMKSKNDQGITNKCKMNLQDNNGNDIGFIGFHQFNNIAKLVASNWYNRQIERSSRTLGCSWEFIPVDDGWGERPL
SMILES,inhibition [1],inhibition [2],inhibition [3]
CN1C(C(=O)Nc2ccccn2)=C(O)c2sccc2S1(=O)=O,0.5%,-0.2%,-1.1%
Cc1nc(NCc2ccco2)c(C#N)c2c1COC(C)(C)C2,1%,-1.2%,-0.5%
CCOC(=O)c1c(C)oc2cc(Br)c(OC(C)C(=O)OCC)cc12 (centres undefined),-0.6%,0.5%,-2.8%
COC(=O)C1=C(C)N(C)C(=S)NC1c1ccc(Cl)cc1 (centres undefined),-0.7%,-0.5%,-4%
CCOc1ccc2nc(NC(=O)NC3CCCCC3)sc2c1,0%,-1.5%,-3.9%
COc1ccc(C2=NOC(COc3ccc4c(C)cc(=O)oc4c3)C2)c(OC)c1 (centres undefined),-0.4%,1.7%,0%
CN(C)CCOc1ccc(Cl)cc1C(C)(C)C,-7.7%,-2.2%,-7.1%
Fc1ccccc1CNCCC(Cc1ccccc1)c1ccc2c(c1)OCO2 (centres undefined),-8.9%,-0.6%,1.9%
COc1ccccc1C(=O)N=C1NC(=O)CC2C(=O)NCCN12 (centres undefined),-2.8%,-1.5%,-5.2%
CCN(CC)CCCNC(=O)C1c2ccccc2Oc2ccccc21,4.2%,0.7%,-0.4%
Cc1ccccc1C(=O)Oc1ccc(Sc2ccc(O)cc2)cc1,-2%,-0.4%,-3.8%
CS(=O)(=O)Oc1ccc2c(c1)O/C(=C\C=C\c1ccccc1)C2=O,26.9%,28.3%,25%
CCN(CCCCOC(=O)c1ccc(OC)c(OC)c1)C(C)Cc1ccc(OC)cc1 (centres undefined),-0.4%,-2.7%,-2.8%
COc1ccc2nc(S(=O)Cc3ncc(C)c(OC)c3C)[nH]c2c1 (centres undefined),4.3%,1.7%,5%
C[C@H](NC(=O)NCCc1ccccc1)C(=O)O,0.5%,-0.2%,-0.6%
CCc1nc2ccccc2c(NC(=O)CN2CC(C)CC(C)C2)c1C (centres undefined),-2%,0.8%,0.9%
COc1cc(NC(=S)NN2CCN(C)CC2)cc(OC)c1OC,5.5%,-0.6%,-5.6%
NCCc1ccc(O)c(O)c1,-6.2%,-3.5%,-8.7%
CC(C(=O)O)c1ccc(-c2ccccc2)c(F)c1 (centres undefined),5.7%,0.5%,5.7%
Cn1nc(-c2ccc(Cl)cc2)nc2c(=O)n(C)c(=O)nc1-2,-0.5%,2%,3.7%
CCN1CCN(C(=O)N[C@@H](C(=O)N[C@@H]2C(=O)N3[C@@H]2SC(C)(C)[C@@H]3C(=O)O)c2ccccc2)C(=O)C1=O,-1.5%,0.3%,1.4%

SMILES,inhibition [1],inhibition [2],inhibition [3]
O=C(c1ccco1)N(CCC(c1ccccc1)c1ccco1)Cc1ccco1 (centres undefined),-0.1%,-0.1%,3.5%
COc1ccc2[nH]c3c(c2c1)CCn1c-3nc2ccccc2c1=O,7%,2.2%,4.4%
C[C@H]1O[C@H]1P(=O)(O)O,-0.1%,1.1%,-2%
Cn1cc(C2N3CC4(C)CN2CC(C)(C3)C4=O)c2ccccc21 (centres undefined),1%,1.7%,-10.2%
COC(=O)c1cc(-c2ccc(C)o2)nc2ccccc12,1.8%,2%,2.2%
CCC(C)NCCOCCOc1ccc(Cl)cc1Br (centres undefined),0.5%,0.2%,-2.1%
N#C/C(=C/c1ccccc1)C(=O)NCc1ccccc1,5.2%,0.1%,-7.6%
Cn1c2ccc(CC(=O)O)cc2c2cc(CC(=O)O)ccc21,2.2%,-0.6%,7.2%
COc1ccc(Cc2nc(-c3ccc(Br)cc3)no2)cc1,-0.7%,-1.6%,-5.8%
CC(=O)OCC(=O)[C@H]1CC[C@H]2[C@@H]3CCC4=CC(=O)CC[C@]4(C)[C@H]3CC[C@]12C,-5.8%,-1.1%,-5.7%
CCCCC[C@H](O)/C=C/[C@@H]1[C@@H](C/C=C\CCCC(=O)OC)[C@@H](O)C[C@H]1O,-3.3%,-1%,-1.1%
CC(=O)NS(=O)(=O)c1ccc(N)cc1,0.7%,1%,4.5%
CC1(C)S[C@@H]2[C@H](NC(=O)Cc3ccccc3)C(=O)N2[C@H]1C(=O)O,4.2%,1.7%,-0.8%
Cc1ccc(C(=O)COC(=O)c2cccc(N3C(=O)c4c(C)nc5ccccc5c4C3=O)c2)cc1C,-1.2%,-1.1%,-0.1%
COc1cc(C2NCCc3c2[nH]c2ccccc32)ccc1OC(C)C (centres undefined),1.4%,-0.5%,4.3%
CC(C)[N+]1(C)[C@@H]2CC[C@H]1CC(OC(=O)C(CO)c1ccccc1)C2 (some centres undefined),-2.9%,1%,-3%
COc1ccc(C(Cl)=C(c2ccc(OC)cc2)c2ccc(OC)cc2)cc1,1.5%,-0.6%,-1.1%
Fc1ccc(-n2cc(CNCCc3ccccn3)c(-c3ccccc3Cl)n2)cc1,-1.9%,1.1%,6.5%
COc1ccc(NC(=O)C2C(=O)N(CCO)C3(C)CC2c2ccccc2O3)cc1 (centres undefined),0.1%,1.3%,-1.3%
O=C(NC1CCCCC1)N1CCc2[nH]c3ccccc3c2C1,36.5% (active),3.5%,5%
COc1ccc2c(=O)c(-c3cnn(-c4ccccc4)c3)c(C)oc2c1,-2.2%,0.9%,1.4%

SMILES,inhibition [1],inhibition [2],inhibition [3]
O=C(O)c1ccc(OCCn2ccnc2)cc1,2.9%,-0.2%,-0.6%
NC(=O)c1ncn([C@@H]2O[C@H](CO)[C@@H](O)[C@H]2O)c1O,-1.3%,-1.9%,-13.3%
COc1cc(NS(=O)(=O)c2ccc(N)cc2)nc(OC)n1,1.2%,1.1%,0.1%
COc1ccc(CCN(C)Cc2nc(Cc3ccc(OC)c(OC)c3)no2)cc1OC,1%,-1%,6.9%
CN(C)CC/C=C1\c2ccccc2Sc2ccc(Cl)cc21,-9.1%,-1.1%,2.3%
O=C(Cc1ccc(Br)cc1)c1ccc(O)cc1O,-3.5%,-0.4%,-5.4%
C#C[C@]1(O)CC[C@H]2[C@@H]3CCc4cc(O)ccc4[C@H]3CC[C@@]21C,-3.8%,-2.8%,6.8%
O=C(O)/C=C/c1ccc(O)c(O)c1,-0.3%,-0.4%,-1.7%
CCN(CC)CCOC(=O)C(c1ccccc1)c1ccccc1,1.8%,-1.6%,-3.7%
COc1ccccc1C(CCN(Cc1ccccc1)C(C)=O)c1ccco1 (centres undefined),-6.5%,-1.3%,-0.5%
c1ccc(-c2ccc(C(c3ccccc3)n3ccnc3)cc2)cc1 (centres undefined),-0.7%,-1.3%,-1.4%
CCn1cc(C(=O)O)c(=O)c2cc(F)c(N3CCNCC3)cc21,-0.1%,-0.5%,2.3%
CC(=O)NC(Cc1ccccc1)C(=O)OCC(=O)c1ccccc1 (centres undefined),-2.6%,-1.5%,-3.3%
CC1CCCC(C)N1NC(=O)c1ccc(Cl)c(S(N)(=O)=O)c1 (centres undefined),-0.2%,0.8%,5.8%
CCSC(=O)CCCCCCCCCCCO,2.8%,1.5%,14.5%
O=C(CCN1CCC(c2ccccc2)C1)c1ccc2c(c1)OCCO2 (centres undefined),4.6%,-0.2%,-1.8%
O=c1[nH]c(=O)n(C2CCCO2)cc1F (centres undefined),-5.7%,-0.7%,1.8%
Cc1cc(=O)oc2c(CN(C)Cc3ccccc3)c(O)ccc12,-0.2%,-0.7%,-3.4%
COc1cc2nc(N3CCN(C(=O)C4COc5ccccc5O4)CC3)nc(N)c2cc1OC (centres undefined),-0.3%,0%,-2.9%
CC(NC(=O)c1ccc(N2CCNCC2)c([N+](=O)[O-])c1)C12CC3CC(CC(C3)C1)C2 (centres undefined),0.1%,-0.6%,-5.2%
CC(=O)[C@@]1(O)CC[C@H]2[C@@H]3C[C@H](C)C4=CC(=O)CC[C@]4(C)[C@H]3CC[C@@]21C,-1.7%,-2.5%,-5.5%
